LGR2 antag: blocks bursicon-induced cAMP signaling via Drosophila LGR2. HEK293 LGR2, CRE-luciferase, bursicon-stimulated, 4 h. inhibition, % at 9.99 µM. 0.35% of 380,000 active. AID 720647;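 active = drop in luminescence signal, shown as inhibition above about 50% in the replicate tests, limit read from the data, passing the limit was not always enough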;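 note: agonist challenge used bursicon conditioned medium at about half maximal strength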
CF NFkB block: cystic fibrosis NF-kB activation inhibition; KKLEB NF-kB-GFP reporter, PAF-induced, GFP fluorescence overnight; inhibition, % at 5 µM; 0.86% of 360,000 active;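 active = at least 50% inhibition at 5 µM, scaled per plate between neutral and stimulator controls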;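 note: PAF is a Pseudomonas aeruginosa culture filtrate used as stimulus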
Mdm2-MdmX inh: human Mdm2/MdmX binding inhibition; SaOS-2 split-luciferase Mdm2/MdmX complementation, luminescence; inhibition, % at 8 µM; 3% of 330,000 active; AID 485346;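 active = inhibition of at least 50% at 8 µM in the primary screen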
Target sequence (O15151 whole entry, looked up): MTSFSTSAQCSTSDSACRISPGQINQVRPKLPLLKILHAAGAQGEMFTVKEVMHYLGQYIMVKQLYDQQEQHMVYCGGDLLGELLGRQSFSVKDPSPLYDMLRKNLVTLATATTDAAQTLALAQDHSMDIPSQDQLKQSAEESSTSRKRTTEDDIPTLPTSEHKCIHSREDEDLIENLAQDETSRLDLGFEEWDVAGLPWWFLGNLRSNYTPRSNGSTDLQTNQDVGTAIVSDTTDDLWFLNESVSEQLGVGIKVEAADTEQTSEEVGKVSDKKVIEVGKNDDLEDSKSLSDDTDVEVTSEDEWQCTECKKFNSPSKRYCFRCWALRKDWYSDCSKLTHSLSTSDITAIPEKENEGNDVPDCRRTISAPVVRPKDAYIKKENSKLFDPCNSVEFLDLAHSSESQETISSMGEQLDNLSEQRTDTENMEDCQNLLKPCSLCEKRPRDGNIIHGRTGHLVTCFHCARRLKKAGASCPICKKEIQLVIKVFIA
Target sequence (Q00987 whole entry, looked up): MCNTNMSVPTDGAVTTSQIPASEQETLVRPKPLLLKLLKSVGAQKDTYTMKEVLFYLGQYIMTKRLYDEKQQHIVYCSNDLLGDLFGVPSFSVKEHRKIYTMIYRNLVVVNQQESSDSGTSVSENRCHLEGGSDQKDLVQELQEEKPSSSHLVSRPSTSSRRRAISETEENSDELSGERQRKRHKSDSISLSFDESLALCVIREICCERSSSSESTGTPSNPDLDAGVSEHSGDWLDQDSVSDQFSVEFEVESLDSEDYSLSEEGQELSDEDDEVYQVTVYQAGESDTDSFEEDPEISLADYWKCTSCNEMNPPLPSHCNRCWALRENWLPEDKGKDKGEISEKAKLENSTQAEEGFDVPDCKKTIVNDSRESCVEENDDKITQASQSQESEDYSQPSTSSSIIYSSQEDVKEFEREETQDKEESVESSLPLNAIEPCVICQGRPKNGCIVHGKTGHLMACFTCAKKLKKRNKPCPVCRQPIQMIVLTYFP
KKLEB tox: CF airway cell cytotoxicity counter-screen; KKLEB CF airway cells viability, ATPlite luminescence, overnight; stronger effect = lower value; cells stimulated with P. aeruginosa culture filtrate; activity change (cytotoxicity), % at 5 µM; 0.36% of 360,000 active;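 active = corrected activity change at or below -50% at 5 µM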
Peg3 prom inh: Peg3 promoter activity inhibition; HeLa PEG-Prom luciferase reporter, luminescence, overnight; inhibition, % at 20 µM; 1.7% of 360,000 active; AID 588405;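 active = inhibition of at least 50% at 20 µM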
HSP90 refold inh: blocks HSP90-mediated luciferase refolding in reticulocyte lysate; Rabbit reticulocyte lysate, luciferase refolding luminescence, 3 h; 0.91% of 290,000 active; AID 1789; inhibition, % at 5.6 µM;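 active = inhibition above the screen-wide mean plus 3 SD, computed separately per campaign, cut at about 16% in these data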;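 note: inhibitors lower the luminescence because luciferase stays unfolded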
Mdm2 MdmX conf: confirmation of human Mdm2/MdmX interaction inhibitors; shares compounds with Mdm2-MdmX inh; Mdm2-MdmX binding, luminescent assay; inhibition, % at 8 µM; 55% of 10,000 active; in the data active = inhibition above about 40%
Full FLuc ctr: inhibits full-length luciferase, flagging false Mdm2/MdmX hits; 77% of 6,200 active; SaOS-2 full-length luciferase counterscreen, luminescence; shares compounds with Mdm2-MdmX inh; AID 504607; inhibition, % at 8 µM;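 active = mean inhibition at 8 µM reaching about 37%, which flags the compound as non-specific, limit read from the data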;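 note: p53-null SaOS-2 cells with luciferase driven by a doxycycline-inducible promoter; compound on cells about two nights before reading with doxycycline added after day one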
Numbers stand for hits; – = inactive; ? = inconclusive; · = no result given. Hits are enriched below; roughly 3.6% of the tested compounds scored in any of these assays.

SMILES | LGR2 antag | CF NFkB block | Mdm2-MdmX inh | KKLEB tox | Peg3 prom inh | HSP90 refold inh | Mdm2 MdmX conf | Full FLuc ctr
C[C@@H]1CN([C@H](C)CO)C(=O)c2cccc(NC(=O)c3cnccn3)c2O[C@H]1CN(C)Cc1ccc2c(c1)OCO2 | – | · | · | · | · | · | · | ·
COc1cc(OC)cc(-c2c(-c3ccc(F)cc3)c3cc(-c4ccc(OC)nc4)ccc3n2C)c1 | – | – | 52.0 | – | – | · | – | ·
Cc1ccc(O)c(C(=O)/C=C/c2ccc3c(c2)OCCO3)c1 | – | – | 51.8 | – | – | – | – | ·
COc1ccc(/C=N/n2c(=O)[nH]c3c([nH]c4ccc(C)cc43)c2=O)cc1CN1CCOCC1 | – | – | · | – | – | – | · | ·
CCCCN(CC)CCNC(=O)c1cc2c(-c3ccc(Cl)cc3)nn(C)c2s1 | – | – | 57.7 | – | 102.7 | – | – | –
Cc1cc(OC(F)F)ccc1NC(=O)Nc1ccc([N+](=O)[O-])cc1 | – | – | 95.7 | – | – | – | 86.2 | 47.0
COc1ccc(S(=O)(=O)N(C)C[C@H]2OCCCC[C@H](C)Oc3ccc(NC(=O)CCC(F)(F)F)cc3C(=O)N([C@H](C)CO)C[C@@H]2C)cc1 | – | · | · | · | · | · | · | ·
O=c1cc(-c2c(F)c(F)c(F)c(F)c2F)oc2ccccc12 | 67.2 | – | 96.1 | – | 84.0 | – | – | ·
CCCN1C(=O)C(=O)c2cc(Cl)ccc21 | – | – | 72.7 | – | – | · | 66.6 | 45.4
CO[C@H]1CN(C)C(=O)c2cc(NS(=O)(=O)c3cn(C)cn3)ccc2OC[C@H](C)N(C)C[C@@H]1C | – | · | · | · | · | · | · | ·
COc1ccc2c3c([nH]c2c1)[C@@H](CO)N(C(=O)Nc1ccccc1F)CC31CN(C(=O)c2ccccc2F)C1 | – | · | · | · | · | · | · | ·
O=C(NC1CCC1)[C@@H]1[C@@H](CO)[C@@H]2Cn3c(ccc(-c4ccc(F)cc4)c3=O)[C@@H]2N1Cc1ccccn1 | – | · | · | · | · | · | · | ·
CCCCCCCCn1c2c(c(=N)c3ccccc31)CCC2 | ? | – | 85 | – | 86 | – | 86 | –
Cc1cc(/C=C(\C#N)C(=O)NCCc2c[nH]c3ccccc23)c(C)n1C | – | – | – | – | – | – | · | ·
Cc1noc(C)c1NC(=O)Nc1ccc2c(c1)C(=O)N([C@@H](C)CO)C[C@H](C)[C@H](CN(C)Cc1ccc(Cl)c(Cl)c1)O2 | – | · | · | · | · | · | · | ·
COc1ccc(C#Cc2c(-c3ccsc3)oc3ccc(N4CCOCC4)cc23)cc1 | – | – | – | – | – | · | · | ·
CCc1ccc(/C=C/C(=O)c2ccc(N3CCOCC3)cc2)cc1 | – | – | – | – | – | – | · | ·
N=c1c2c(n(Cc3ccc(Cl)cc3)c3c1CCC3)CCC2 | – | – | – | – | – | – | · | ·
CN(c1ccccc1)c1ccc(/C=C(/CCC(=O)O)c2nc3ccccc3s2)cc1[N+](=O)[O-] | – | – | · | – | 57.0 | · | · | ·
CNC[C@H]1Oc2ncc(-c3cccc(C(=O)N(C)C)c3)cc2C(=O)N([C@H](C)CO)C[C@H]1C | – | · | · | · | · | · | · | ·
O=S(=O)(c1ccccc1OC(F)(F)F)N1CCN(c2ccnc3cc(Cl)ccc23)CC1 | – | – | 58.9 | – | – | – | – | ·
O=P(CCCCCCCCCP(=O)(c1ccccc1)c1ccccc1)(c1ccccc1)c1ccccc1 | · | – | 65.6 | – | 67.3 | – | – | ·
O=C(Nc1ccc([N+](=O)[O-])cc1)c1cc2ccccc2nc1Cl | – | – | – | – | – | – | · | ·
CN(C)CC1CCCCC1OC(=O)c1ccc(Cl)cc1 (stereo not drawn) | – | – | – | – | – | – | · | ·
Cn1c(=O)c2c(SCC(=O)N3CCCc4ccccc43)nc(CC(C)(C)C)nc2n(C)c1=O | · | – | 69 | – | – | – | – | ·
COc1cc(OC)c(C(=O)O/N=C(\N)c2ccccc2)cc1OC | – | – | 57 | – | – | – | – | ·
COc1ccccc1N(Cc1ccccc1)S(=O)(=O)c1cccc(C(=O)NC2CC(C)(C)NC(C)(C)C2)c1 | – | – | 97 | – | 87 | · | 64 | 72
CCOC(=O)/C=c1\s/c(=C\c2ccc(C(=O)OC)cc2)c(=O)n1CC(=O)Nc1ccccc1 | – | – | 62 | – | – | – | – | ·

Source: PubChem BioAssay
